Screening data (PubChem)
Only some compounds are listed: those with a hit (about 15% of all), similar ones and a draw of the others.
HCV inh = inhibitors of hepatitis C virus infection. 3.4% of 340,000 active. AID 651820. Huh7.5.1 HCVcc-Cre infection, luciferase reporter, 44 h. Potency, µM (series often up to 41.8 µM), inactives show top-dose activity change, negative = inhibition, usual class: inhibitors; also: potency is read from the fitted curve at half-maximal effect; % is scaled to controls: 0 for no effect and ±100 for the full control effect
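A cell-based infection assay in which seeded cells (1,000 per well) receive test compound after 4 h, are inoculated with HCVcc-Cre at approximately 0.5 moi, and are incubated 44 h before luminescence detection.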
Pf growth 48h = inhibits P. falciparum growth in the first generation, 48 h. P. falciparum luciferase growth in erythrocytes, 48 h. Potency, µM (titrated, usually from 28.7 µM), for inactives: at the highest dose activity change, negative = inhibition, most hits filed as inhibitors. 5.9% of 310,000 active; also: potency is read from the fitted curve at half-maximal effect; % is scaled to controls: 0 for no effect and ±100 for the full control effect
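Here the parasites carry a stable luciferase gene and grow inside erythrocytes in Albumax-based RPMI medium with compound for one erythrocytic cycle. Activity is scored as loss of luminescent signal.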
Sm TGR block = S. mansoni TGR enzyme inhibition; Q962Y6; 3% of 360,000 active; Potency, µM (top dose mostly 114 µM), for the others: at the top dose activity change, negative = inhibition, most hits filed as inhibitors; AID 485364; purified TGR, DTNB reduction, TNB absorbance 405 nm; also: potency is read from the fitted curve at half-maximal effect; % is scaled to controls: 0 for no effect and ±100 for the full control effect; nearly all actives have a fitted effect of over 60% in size
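Kinetic colorimetric format: TGR-catalysed, NADPH-driven DTNB reduction monitored via TNB absorbance. Enzyme dispensed at 20 nM; compound exposure 15 min at room temperature before reaction start.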
HCMV antiviral = human cytomegalovirus inhibition. HFF cells, HCMV-luciferase reporter, 72 h; stronger effect = lower value. activity change, negative = inhibition, % at 57.5 µM. 4.5% of 410,000 active. AID 1259415; in the data active = activity change below about -60%; inconclusive = no clear call, values can overlap the other calls; inactive = above about -39%; also: % is scaled to controls: 0 for no effect and ±100 for the full control effect
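Inhibition of viral replication was scored as loss of reporter luminescence in HFFs infected with HCMV-luciferase (MOI 1 PFU/cell) for 72 h; compounds tested at 2 doses, normalized to buffer and Salinomycin controls.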
SARS PLpro yeast = inhibitors of SARS-CoV papain-like protease in yeast; S. cerevisiae expressing SARS-CoV PLpro, growth rescue; Potency, µM (top dose mostly 32.9 µM), for the others: at the top dose activity, positive = growth rescue, usual class: activators; 0.19% of 330,000 active; AID 485353; calls by dose curve; also: potency is read from the fitted curve at half-maximal effect; 0% is about no effect; nearly all actives have a fitted effect of over 55% in size
Pf growth 96h = P. falciparum growth inhibition at 96 hours; 6.9% of 320,000 active; P. falciparum luciferase reporter growth, 96 h; Potency, µM (titrated, usually from 28.7 µM), for inactives: at the highest dose activity change, negative = inhibition, hits mostly inhibitors; also: potency is read from the fitted curve at half-maximal effect; % is scaled to controls: 0 for no effect and ±100 for the full control effect
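Compounds incubated with erythrocytes infected by luciferase-expressing P. falciparum (2% hematocrit, 0.05% parasitemia final) for 96 hours, 37 C in 5% CO2. Growth inhibition scored as decreased luciferase luminescence.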
HCV confirm = HCV inhibition, cherry-pick confirmation; shares compounds with HCV inh; HCVcc-Cre infectious virus cell assay, luciferase, inhibition; Potency, µM (doses to about 41.8 µM), without a hit: at the highest dose activity, negative = inhibition, usual class: inhibitors; 78% of 640 active; AID 720575; also: potency is read from the fitted curve at half-maximal effect; nearly all actives have a fitted effect of over 80% in size
HCV host tox = toxic to HCV host cells, flagging false HCV inhibitors; HCV host cell line cytotoxicity counterscreen; Potency, µM (top dose mostly 41.8 µM), for the others: at the top dose activity change, negative = cytotoxicity, actives largely listed as inhibitors; 22% of 640 active; shares compounds with HCV inh;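 also: potency is read from the fitted curve at half-maximal effect; 44 h compound exposure; % is scaled to controls: 0 for no effect and ±100 for the full control effect; nearly all actives have a fitted effect of over 55% in size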
Numbers without * were called inactive; ? = inconclusive; nt = no result shown; ! = a repeat was not active. Unless noted, calls follow the shape of the dose curve; as a rule, active = well fitted curve in the direction sought with a large enough effect; inconclusive = small, poorly fitted or top-dose-only effect, or another doubt; inactive = no such curve, though single readings can be large; an effect the other way counts as inactive or inconclusive.

SMILES | HCV inh | Pf growth 48h | Sm TGR block | HCMV antiviral | SARS PLpro yeast | Pf growth 96h | HCV confirm | HCV host tox
COc1ccc(C2CC(c3cccs3)=Nc3ccccc3S2)cc1 (configuration not stated) | ? | 11% | 0% | -37 | -15% | ? | ? | 16%
Clc1ccc2c(c1)C(OC1CN3CCC1CC3)c1ccccc1CS2 (configuration not stated) | 10µM* | ? | 0% | -35 | 3% | ? | 16µM* | ?
COCCNC(=O)N1[C@H]2CC[C@@H]1C(C(=O)OC)=C(c1ccc(OC)c(OC)c1)C2 | 18% | 25% | -3% | -8 | -3% | 11% | nt | nt
Cc1cc(C)cc(NC(=O)Cc2ccc(S(=O)(=O)N3CCCC3)s2)c1 | 10% | ? | -3% | -1 | -2% | ? | nt | nt
Cc1ccc(Sc2ccc(S(=O)(=O)Nc3ccc(CC(=O)O)cc3)cc2)cc1C | -2% | ? | -7% | -22 | 4% | -26% | nt | nt
COc1ccc(Nc2nc(N)nc(CCl)n2)cc1 | 4µM* | -31% | 35µM* | -98* | 0% | -87% | 6.3µM* | 2.5µM*
CCOCCn1c(N2CCCC2)nc2c1c(=O)[nH]c(=O)n2C | 5% | 42% | ? | 22 | -6% | ? | nt | nt
O=C(COC(=O)c1ccc(Cl)c(S(=O)(=O)N2CCCCC2)c1)NCC1CCCO1 (configuration not stated) | 6% | 20% | 7% | -25 | -1% | -3% | nt | nt
COC(=O)c1nn2c(C(F)(F)F)cc(-c3ccc(Br)o3)nc2c1Br | 5.6µM* | 16% | 45µM* | 36 | 0% | nt | ? | -19%
COc1cccc(CN2CCNC(=O)C2CC(=O)NCCN2CCOCC2)c1OC (configuration not stated) | 5% | 6% | -9% | 15 | 1% | 49% | nt | nt
CN(C)c1ccc(/C=C2\Oc3ccc(C#Cc4cccc(N)c4)cc3C2=O)cc1 | ? | nt | nt | nt | -7% | nt | 8.9µM* | 39%
CC(C)(C)c1ccc(S(=O)(=O)NC(=O)C2(C)CCN2C(=O)C2CC2)cc1 (configuration not stated) | nt | nt | nt | 11 | nt | nt | nt | nt
CCN(CC)S(=O)(=O)c1cc(C(=O)Nc2cc(C)[nH]n2)ccc1Cl | ? | nt | -18% | nt | -2% | 68% | nt | nt
Cc1cc(C(=O)COC(=O)c2ccc(O)cc2O)c(C)n1-c1ccccc1 | ? | 124% | 1% | -12 | 1% | 290% | 18µM* | -35%
COc1ccc(COCC(O)CN(Cc2ccccc2)C(C)C)cc1OC (configuration not stated) | -4% | 20% | ? | -16 | 1% | 10% | nt | nt
CN(CC(=O)Nc1ccccc1Cl)C(=O)c1ccc(N2C(=O)CCC2=O)cc1 | 8% | ? | 0% | -13 | 1% | 12% | nt | nt
COc1ccc(CCNC(=O)CN2CCN(c3cccc(C(F)(F)F)c3)CC2)cc1 | -5% | nt | -2% | 3 | 7% | ? | nt | nt
COc1ccc(NC(=O)CS(=O)(=O)c2ccc(C)cc2)c(OC)c1 | 1% | -2% | -18% | -4 | 21% | -19% | nt | nt
Cc1sc2nc(SCC(=O)c3cccs3)n(Cc3ccco3)c(=O)c2c1C | 2% | ? | ? | -6 | -4% | nt | ? | 2.8µM*
CCN(CC)CCNC(=S)Nc1ccc2nc(N3CCCC3)cc(C)c2c1 | 2µM* | ? | 0% | -30 | -7% | -6% | 7µM* | -23%
O=C(NCCN1CCC(Cc2ccccc2)CC1)C1CCN(S(=O)(=O)N2CCC3(CC2)OCCO3)CC1 | 6.3µM* | ? | -10% | -24 | -1% | -125% | ? | -18%
COc1ccc2ccc3ccc(OC)c(OC(C)=O)c3c2c1 | ? | nt | nt | -10 | nt | nt | 25µM* | -13%
C=CCN(CC=C)CCCOc1ccc(Br)cc1Cl | -2% | 26% | -2% | -29 | 1% | 100% | nt | nt
Cc1ccc(C)c(CNc2ccc(S(=O)(=O)N3CCCCC3)cc2)c1 | 4.5µM* | 12µM* | -5% | ? | 1% | ? | 25µM* | 31µM*
CC1CCN(c2c(NCc3ccc(C(=O)NCC4COc5ccccc5O4)cc3)c(=O)c2=O)CC1 (configuration not stated) | -6% | nt | nt | 24 | nt | nt | nt | nt
SMILES | HCV inh | Pf growth 48h | Sm TGR block | HCMV antiviral | SARS PLpro yeast | Pf growth 96h | HCV confirm | HCV host tox
COc1cc2ccccc2cc1C(=O)Nc1ccccc1N1CCCC1 | ? | ? | 12% | 0 | -5% | ? | 14µM* | -84%
CCC(=O)Nc1ccccc1-c1nc2ccccc2n(CC(=O)c2ccc(C)cc2)c1=O | nt | nt | -1% | -6 | nt | nt | nt | nt
Cc1ccc(Cn2c(SCC(=O)NCc3ccco3)nc3ccsc3c2=O)cc1 | 4.5µM* | 13µM* | -30% | 5 | 8% | ? | 11µM* | 16%
Cc1cccc(CS(=O)(=O)c2ncc(Cl)c(C(=O)Nc3c(C)cccc3C)n2)c1 | 6.3µM* | -15% | 7.1µM* | ? | -14% | 37% | 10µM* | 28µM*
CC(C)NC(=O)c1ccc(-c2cccc(C(F)(F)F)c2)o1 | -5% | -4% | 0% | 5 | -5% | ? | nt | nt
CCc1nnc(NC(=O)c2ccc(OC)cc2OC)s1 | 8.9µM* | 144% | -17% | 79 | 0% | 2% | -19% | -32%
O=C(Nc1ccc(-c2noc(COc3ccccc3Cl)n2)cc1)c1ccco1 | ? | ? | -4% | -32 | -12% | 223% | 7µM* | -27%
O=C(O)c1cccc(S(=O)(=O)Nc2cccc(S(=O)(=O)Nc3ccc(Br)cc3)c2)c1 | 13% | 2% | -3% | -1 | 1% | 1% | nt | nt
CC(C)(C)c1[nH]nc2c1C(c1ccsc1)C(C#N)=C(N)O2 (configuration not stated) | -7% | 48% | 14% | 19 | 1% | -19% | nt | nt
Oc1c(CN2CCOCC2)cc(-c2ccccc2)cc1CN1CCOCC1 | 8% | ? | 6% | 11 | -3% | ? | nt | nt
Cc1noc(C)c1COC(=O)c1ccc(F)c(S(=O)(=O)N2CCCCC2)c1 | ? | -9% | 0% | -2 | -4% | -27% | 28µM* | -36%
COc1ccc(-c2sc3ccc(N4CCOCC4)cc3c2C#CCO)cc1 | 3.2µM* | nt | nt | -87* | -1% | nt | 4.4µM* | 5µM*
Oc1ccc(Br)cc1-c1ccn[nH]1 | ? | 23% | -5% | ? | -64% | 30% | -28% | -20%
CCN1CCN(c2cc(C)c3cc(NC(=O)c4cc(OC)cc(OC)c4)ccc3n2)CC1 | 2.2µM* | ? | 2% | -90*! | 1% | ? | 25µM* | 22µM*
